The subject of experiment [1] is Wnt5a (protein binding on small-molecule microarray). Description: Wnt5a binders on small-molecule microarray, primary screen, biophysical, 635/667 nm fluorescence (AID 1142).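 Note: fluorescence read at 667 nm with signal to noise per printed feature.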 Particulars: 635 nm fluorescence, higher = more signal.
Experiment [2] can be described thus: cell viability in Huh7 cells, primary screen, cytotoxicity control for HCV replication inhibitor project, CellTiter-Glo luminescence, basal, 48 h (AID 1143).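 Note: Huh7 hepatoma cells carrying a hepatitis C replication reporter with no stimulus; test concentration not given here.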 To be noted: Huh7 HCV replicon, higher = more signal, called active from +8 up or from −8 down.
A short description of experiment [3]: P. aeruginosa biofilm formation inhibitors, primary screen, PAO1 strain, BacTiter-Glo luminescence, LB-PBS (AID 1144). To be noted: 12 h, higher = more signal.
Experiment [4] can be described thus: CREB reporter modulators without forskolin, primary screen, cell-based, PC12, CRE-LacZ reporter, unstimulated (AID 1145). To be noted: no forskolin, luminescence, 4.5 h, higher = more signal, called active from +8 up or from −8 down.
A short description of experiment [5]: CREB reporter modulators under forskolin, primary screen, cell-based, PC12, CRE-LacZ reporter, forskolin-stimulated (AID 1146).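 Note: PC12 cells with 6xCRE LacZ reporter stimulated by forskolin 10 µM; beta-galactosidase reporter signal reflecting CREB driven transcription.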 To be noted: luminescence, 4.5 h, higher = more signal, called active from +8 up or from −8 down.
In experiment [6] the target is Streptavidin (Streptomyces avidinii) (UniProt P22629). Briefly: streptavidin binders on small-molecule microarray, primary screen, artefact control for SMM compound annotation, biophysical, 635/667 nm fluorescence (AID 1147).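 Note: signal reflects streptavidin binding to arrayed compounds as a control protein.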 To be noted: streptavidin binding, higher = more signal.
The nature of experiment [7]: small-molecule binders of probe aInhba, primary screen, biochemical, small-molecule microarray, 635/667 nm fluorescence (AID 1148).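 Note: score merges 667nm spot fluorescence with signal-to-noise for antibody binding to printed compounds.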 To be noted: higher = more signal.
Experiment [8] addresses Torsin-1A (Homo sapiens) (UniProt O14656). Description: torsin A binders from cell lysate, primary screen, small-molecule microarray, wild-type, 635/667 nm (AID 1149). Particulars: COS7 hTOR1A-WT lysate, 635 nm fluorescence, higher = more signal.
The target is the same in experiment [9]. Briefly: small-molecule binders of mutant TOR1A in lysate, primary screen, cell lysate, small-molecule microarray, COS7 lysate, 635/667 nm fluorescence (AID 1150).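 Note: score pools 667 nm emission and signal to noise measuring lysate protein binding.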 Particulars: COS7 hTOR1A mutant lysate, 635 nm fluorescence, higher = more signal.
Experiment [10] concerns Sonic hedgehog protein (Shh). Description: small-molecule binders of Shh protein, primary screen, biochemical, small-molecule microarray, 635/667 nm fluorescence (AID 1151).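 Note: Shh protein binding to compounds spotted on small-molecule microarray slides; score combines spot fluorescence intensity with signal-to-noise across triplicate slides.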 Particulars: small-molecule microarray binding, 635 nm fluorescence; higher = more signal.
Experiment [11] can be described thus: E. coli DRC41 culture turbidity changes, primary screen, E. coli filamentation inducer project, strain DRC41, OD650, 48 h (AID 1152).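 Note: E. coli MC1000 strain DRC41 lacking acrAB efflux pump and sulA.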 Particulars: E. coli DRC41 (acrAB sulA), higher = more signal, called active from +8 up or from −8 down.
Experiment [12] can be described thus: small-molecule binders of probe aLefty1, primary screen, biochemical, small-molecule microarray, 635/667 nm fluorescence (AID 1153).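 Note: score merges spot fluorescence with signal-to-noise ratio from the scanned slide images.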 To be noted: higher = more signal.
A short description of experiment [13]: PSAC antagonists in infected red cells, primary screen, cell-based, P. falciparum Indochina, OD700, 1 h (AID 1154). Particulars: P. falciparum Indochina infected RBC osmotic lysis, higher = more signal, called active from +8 up or from −8 down.
A short description of experiment [14]: PSAC antagonists in infected red cells, primary screen, cell-based, P. falciparum Indochina, OD700, 2 h (AID 1155).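 Note: lysis reports solute entry through the parasite surface anion channel PSAC; channel blockers reduce lysis of infected cells.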 Particulars: P. falciparum Indochina infected erythrocytes, osmotic lysis OD700; higher = more signal, called active from +8 up or from −8 down.
Experiment [15] is described as follows: osmotic lysis modulators in infected erythrocytes, primary screen, PSAC antagonist project, cell-based, P. falciparum Indochina, OD700, 3 h (AID 1156). Particulars: higher = more signal, called active from +8 up or from −8 down.
The nature of experiment [16]: PSAC antagonists in infected red cells, primary screen, cell-based, P. falciparum Indochina, OD700, 18 h (AID 1157). To be noted: P. falciparum Indochina infected erythrocytes, osmotic lysis OD700, 18 h; higher = more signal, called active from +8 up or from −8 down.
Experiment [17] in a line: modulators of S6 phosphorylation in cells, primary screen, cell-based, A549, cytoblot, luminescence, serum-stimulated (AID 1158).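 Note: serum-stimulated A549 lung adenocarcinoma cells; signal is phosphorylated S6 detected by cytoblot immunostaining with HRP secondary.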 To be noted: A549 phospho-S6 cytoblot, 5 h, higher = more signal.
Experiment [18] deals with NADPH oxidase 2 (Homo sapiens) (UniProt P04839). Description: NOX2-dependent H2O2 signal modulators, primary screen, NOX inhibitor project, cell-based, HEK293-NOX2, PMA-stimulated, Amplex Red fluorescence (AID 1159). Note: test concentration not given here. Particulars: 45 min, higher = more signal, called active from +8 up or from −8 down.
Experiment [19] addresses NADPH oxidase 4 (Homo sapiens) (UniProt Q9NPH5). Description: NOX4-dependent H2O2 signal modulators, primary screen, NOX inhibitor project, cell-based, HEK293-NOX4, tetracycline-induced, Amplex Red fluorescence (AID 1160). To be noted: 45 min, higher = more signal, called active from +8 up or from −8 down.
The target of experiment [20] is NADPH oxidase 5 (Homo sapiens) (UniProt Q96PH1). Briefly: NOX5-dependent H2O2 signal modulators, primary screen, NOX inhibitor project, cell-based, HEK293-NOX5, Amplex Red fluorescence (AID 1161). Particulars: HEK293-NOX5, ionomycin, 45 min, higher = more signal.

Structures are written as SMILES. Activity calls are given as the source filed them. Unless noted, the rule behind the calls is not given here.

Chain of NADPH oxidase 5 (Homo sapiens) (Q96PH1 whole entry, looked up): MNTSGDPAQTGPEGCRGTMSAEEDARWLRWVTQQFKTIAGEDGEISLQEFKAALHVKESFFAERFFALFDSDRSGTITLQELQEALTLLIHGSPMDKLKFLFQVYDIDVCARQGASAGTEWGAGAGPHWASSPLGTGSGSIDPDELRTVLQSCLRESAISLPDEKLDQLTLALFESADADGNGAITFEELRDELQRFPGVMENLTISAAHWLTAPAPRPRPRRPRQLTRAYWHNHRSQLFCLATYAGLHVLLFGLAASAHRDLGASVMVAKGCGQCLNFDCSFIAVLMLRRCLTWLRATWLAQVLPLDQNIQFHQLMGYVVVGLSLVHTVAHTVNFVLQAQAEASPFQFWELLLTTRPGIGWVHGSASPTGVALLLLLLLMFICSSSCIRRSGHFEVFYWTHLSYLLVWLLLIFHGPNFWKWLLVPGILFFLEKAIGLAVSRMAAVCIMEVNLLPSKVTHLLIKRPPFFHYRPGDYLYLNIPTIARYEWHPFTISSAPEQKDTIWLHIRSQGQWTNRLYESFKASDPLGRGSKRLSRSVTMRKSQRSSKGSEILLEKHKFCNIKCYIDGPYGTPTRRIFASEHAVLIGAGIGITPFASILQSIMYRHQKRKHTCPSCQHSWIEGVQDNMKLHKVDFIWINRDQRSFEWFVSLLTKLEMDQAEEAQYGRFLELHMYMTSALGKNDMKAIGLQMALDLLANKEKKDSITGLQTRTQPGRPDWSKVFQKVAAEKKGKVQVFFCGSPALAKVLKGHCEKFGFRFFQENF
Chain of NADPH oxidase 2 (Homo sapiens) (P04839 whole entry, looked up): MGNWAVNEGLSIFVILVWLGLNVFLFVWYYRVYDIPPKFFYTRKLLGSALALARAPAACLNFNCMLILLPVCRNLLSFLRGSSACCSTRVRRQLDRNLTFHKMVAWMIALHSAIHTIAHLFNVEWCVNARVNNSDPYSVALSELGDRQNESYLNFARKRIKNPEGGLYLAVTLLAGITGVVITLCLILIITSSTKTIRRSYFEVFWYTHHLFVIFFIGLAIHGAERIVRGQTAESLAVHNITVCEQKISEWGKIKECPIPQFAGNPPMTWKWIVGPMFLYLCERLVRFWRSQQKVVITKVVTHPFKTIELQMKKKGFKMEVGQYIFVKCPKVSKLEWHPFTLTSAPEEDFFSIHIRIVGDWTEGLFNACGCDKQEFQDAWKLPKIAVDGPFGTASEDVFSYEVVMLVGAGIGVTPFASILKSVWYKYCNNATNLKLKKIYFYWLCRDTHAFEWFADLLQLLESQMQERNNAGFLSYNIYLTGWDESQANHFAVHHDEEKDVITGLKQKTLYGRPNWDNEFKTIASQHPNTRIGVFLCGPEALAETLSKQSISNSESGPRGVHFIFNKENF
Chain of NADPH oxidase 4 (Homo sapiens) (Q9NPH5 whole entry, looked up): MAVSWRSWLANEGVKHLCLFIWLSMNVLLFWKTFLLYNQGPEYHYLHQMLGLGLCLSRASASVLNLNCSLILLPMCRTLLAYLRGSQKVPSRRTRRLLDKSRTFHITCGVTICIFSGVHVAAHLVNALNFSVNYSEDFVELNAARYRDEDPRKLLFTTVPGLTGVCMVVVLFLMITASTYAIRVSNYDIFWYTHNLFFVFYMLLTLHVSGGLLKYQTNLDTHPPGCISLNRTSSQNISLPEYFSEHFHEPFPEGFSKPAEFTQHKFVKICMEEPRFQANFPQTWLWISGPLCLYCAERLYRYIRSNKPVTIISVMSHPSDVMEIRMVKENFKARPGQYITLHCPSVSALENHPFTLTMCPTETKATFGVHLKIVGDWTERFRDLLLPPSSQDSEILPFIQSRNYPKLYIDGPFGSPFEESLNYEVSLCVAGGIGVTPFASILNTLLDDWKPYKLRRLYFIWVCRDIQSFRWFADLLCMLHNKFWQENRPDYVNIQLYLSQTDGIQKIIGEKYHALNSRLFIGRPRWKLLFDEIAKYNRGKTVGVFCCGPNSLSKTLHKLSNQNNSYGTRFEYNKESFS
Chain of Streptavidin (Streptomyces avidinii) (P22629 whole entry, looked up): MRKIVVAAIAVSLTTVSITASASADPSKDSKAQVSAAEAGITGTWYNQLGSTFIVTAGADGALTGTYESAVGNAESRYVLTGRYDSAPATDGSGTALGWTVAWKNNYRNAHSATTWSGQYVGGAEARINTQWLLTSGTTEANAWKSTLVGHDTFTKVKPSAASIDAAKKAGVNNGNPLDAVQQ
Chain of Torsin-1A (Homo sapiens) (O14656 whole entry, looked up): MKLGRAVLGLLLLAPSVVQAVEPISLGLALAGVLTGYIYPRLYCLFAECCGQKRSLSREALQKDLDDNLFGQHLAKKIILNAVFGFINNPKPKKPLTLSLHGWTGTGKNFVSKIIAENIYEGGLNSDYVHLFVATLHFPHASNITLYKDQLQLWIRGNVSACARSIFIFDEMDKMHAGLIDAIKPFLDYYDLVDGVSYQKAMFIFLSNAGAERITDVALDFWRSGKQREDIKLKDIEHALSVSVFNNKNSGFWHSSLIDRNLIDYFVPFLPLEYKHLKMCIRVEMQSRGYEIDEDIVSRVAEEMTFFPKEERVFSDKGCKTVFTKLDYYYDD

As for `COCCOC(=O)N1C(=O)[C@@]2(c3cc(C#CCC(C(=O)OC)C(=O)OC)ccc31)[C@H](C(=O)Nc1nc3ccccc3s1)[C@H]1C(=O)O[C@H](c3ccccc3)[C@H](c3ccccc3)N1[C@@H]2c1ccc(O)cc1`, the composite z-score in [1] came out at 0.624; in [6], 1.27; in [7] it was 0.326; in the experiment with Torsin-1A (Homo sapiens) [8], 0.391; with Torsin-1A (Homo sapiens) [9], 0.0756; in [10], 1.84. Further, the composite z-score in experiment [12] came out at 0.786. In addition, the z-score in [2] was -0.869 (inactive); in [3] it was 0.446 (inactive); in experiment [4] it was -1.14 (inactive); in experiment [5], 0.316 (inactive); in [11], 0.0976 (inactive); in experiment [13] it was 1.3 (inactive). In addition, the z-score was 0.575 (inactive) in experiment [14]; -0.0813 (inactive) in [15]; 0.751 (inactive) in experiment [16]; -0.0525 in [17]; 1.59 (inactive) in experiment [18]; -1.11 (inactive) in experiment [19]. The molecule further returned a z-score in experiment [20] of 0.755.
In the case of `C[N+](C)(C)CCCC[C@@H]1NC(=O)[C@@H]2C[C@H](C(=O)NCc3ccc(F)cc3)[C@H](c3ccc(O)cc3)N2C1=O`, the composite z-score is -0.176 in experiment [1]; -0.369 in experiment [6]; -0.0963 in experiment [7]; 0.965 with Torsin-1A (Homo sapiens) [8]; 0.729 with Torsin-1A (Homo sapiens) [9]; 1.64 in [10]. Moreover, in experiment [12], the composite z-score is -0.0186. The z-score in experiment [2] is -0.0669 (inactive); in [3], -1.22 (inactive); in [4], 0.692 (inactive); in experiment [5] it was 0.663 (inactive); in experiment [11], -0.7 (inactive); in experiment [13], 0.936 (inactive). Moreover, the z-score in experiment [14] was 0.376 (inactive); in [15] it was -1.65 (inactive); in [16], 0.104 (inactive); in [17], 0.567; in experiment [18], 0.274 (inactive); in experiment [19], 0.22 (inactive). This molecule also returned a z-score in [20] of 1.17.
For `CCCCC(=C=CC[C@H](O)c1ccc(CO)o1)CCO`, the composite z-score was 0.0119 in experiment [1]; -0.144 in experiment [6]; -0.128 in [7]; 1.39 in the experiment with Torsin-1A (Homo sapiens) [8]; 0.587 in the experiment with Torsin-1A (Homo sapiens) [9]; 1.69 in experiment [10]. Moreover, in experiment [12], the composite z-score was -0.0445. Besides, the z-score in experiment [2] was 0.0865 (inactive); in experiment [3], 0.0836 (inactive); in experiment [4], 0.96 (inactive); in [5] it was 1.56 (inactive); in experiment [11] it was -0.258 (inactive); in experiment [13], 2 (inactive). The z-score was 0.278 (inactive) in [14]; 0.517 (inactive) in [15]; 0.134 (inactive) in experiment [16]; -0.189 in experiment [17]; 0.802 (inactive) in [18]; -0.0669 (inactive) in [19]. The z-score in experiment [20] is -0.395.
As for `COc1cc(OC)c(C(O)C2C=CC3C(=O)N(c4ccccc4)C(=O)C3N2Nc2ccc(C(C)C)cc2)cc1Br` (stereo not given), the composite z-score in experiment [1] was determined as 0.386; in [6] it was 1.71; in experiment [7], 0.136; with Torsin-1A (Homo sapiens) [8], 0.255; in the experiment with Torsin-1A (Homo sapiens) [9], 0.345; in experiment [10], 0.415. Moreover, the composite z-score in experiment [12] is -0.0889. The z-score in experiment [2] is -0.942 (inactive); in [3], -1.49 (inactive); in experiment [4], 1.78 (inactive); in [5] it was -0.567 (inactive); in [11], 0.857 (inactive); in [13], 2.94 (inactive). In addition, the z-score in [14] is 1.93 (inactive); in experiment [15], -0.255 (inactive); in experiment [16] it was 1.49 (inactive); in experiment [17], -1.06; in [18], 0.0256 (inactive); in experiment [19] it was -3.73 (inactive). The z-score in [20] was -2.24.

For the origin of these results see PubChem BioAssay.
